Reference: PubChem BioAssay (NCI)
The panel holds about 79,000 compounds, 15% with a hit somewhere; the sample as a whole holds those more often. Unmarked numbers belong to inactive results. Activity calls are given as the source filed them. Rule as the data show it: active = growth inhibition above about 70%; inactive = the rest.

Tests used:
[1] = NCI Yeast Anticancer Drug Screen. Data for the wt1 strain (AID 149);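 also: 0% = growth of vehicle-treated wt1 cultures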; conditions: S. cerevisiae wt1 strain (SPY 50644) growth inhibition, active compounds read high
Outline: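 Vehicle-normalised growth inhibition; strain wt1; compound exposure.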

[2] = NCI Yeast Anticancer Drug Screen. Data for the rad50EPP+ strain (AID 151);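 also: 0% = growth of vehicle-treated control cultures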; conditions: S. cerevisiae rad50 mutant strain, active compounds read high
Outline: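 Read-out is yeast growth inhibition relative to vehicle; cells used were the rad50EPP+ strain.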

[3] = NCI Yeast Anticancer Drug Screen. Data for the mgt1 strain (AID 153); conditions: S. cerevisiae mgt1 mutant growth inhibition, active compounds read high
Outline: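 Measured: inhibition of mgt1 yeast growth by compound, normalized to vehicle-treated cultures.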

[4] = NCI Yeast Anticancer Drug Screen. Data for the rad50 strain (AID 155);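 also: 0% = growth of vehicle-only cultures of the same strain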; conditions: S. cerevisiae rad50 strain growth inhibition, active compounds read high
Outline: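 A DNA repair-deficient yeast mutant serves as the test organism; compound-induced growth inhibition is calculated against vehicle-treated cells.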

[5] = NCI Yeast Anticancer Drug Screen. Data for the mec2-1 strain (AID 157); conditions: S. cerevisiae mec2-1 strain, active compounds read high
Outline: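 Using mec2-1 yeast: add compound, measure growth, express inhibition versus vehicle-treated cultures.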

[6] = NCI Yeast Anticancer Drug Screen. Data for the rad14 strain (AID 159);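 also: 0% = growth of vehicle-treated control cultures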; conditions: S. cerevisiae rad14 strain growth inhibition, active compounds read high
Outline: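 Vehicle-treated cultures served as the baseline for growth inhibition of a DNA repair-mutant yeast strain exposed to each compound.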

[7] = NCI Yeast Anticancer Drug Screen. Data for the sgs1 mgt1 strain (AID 161);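 also: 0% = growth of cultures given vehicle only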; conditions: S. cerevisiae sgs1 mgt1 strain, active compounds read high
Outline: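 Percent growth inhibition was derived by comparing compound-exposed mutant yeast with vehicle-exposed cultures. The strain carries alterations in DNA damage repair.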

[8] = NCI Yeast Anticancer Drug Screen. Data for the CLN2oe strain (AID 163);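 also: 0% = growth of vehicle-only control cultures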; conditions: S. cerevisiae CLN2oe strain, active compounds read high
Outline: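 Whole-cell yeast growth assay. A strain engineered for altered cell-cycle control received compound, and inhibition relative to vehicle-treated cultures was recorded.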

[9] = NCI Yeast Anticancer Drug Screen. Data for the cln2 rad14 strain (AID 165);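 also: 0% = growth equal to vehicle treated cultures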; conditions: S. cerevisiae cln2 rad14 strain, active compounds read high
Outline: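 Yeast strain cln2 rad14, bearing defects in cell cycle control and DNA repair, serves as the test system; values reflect growth inhibition compared with vehicle.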

[10] = NCI Yeast Anticancer Drug Screen. Data for the bub3 strain (AID 167); conditions: S. cerevisiae bub3 mutant strain, active compounds read high
Outline: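 Inhibition values come from growth of compound-treated mutant yeast normalised to vehicle-treated controls.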

[11] = NCI Yeast Anticancer Drug Screen. Data for the wt2 strain (AID 169);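 also: 0% = growth of vehicle-treated yeast cultures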; conditions: S. cerevisiae wt2 strain growth inhibition, active compounds read high
Outline: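 Treated yeast vs. vehicle-treated yeast: growth inhibition determined.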

[12] = NCI Yeast Anticancer Drug Screen. Data for the mlh1 strain (AID 171);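 also: 0% = growth of vehicle-treated control cultures of the same strain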; conditions: S. cerevisiae mlh1 strain growth inhibition, active compounds read high
Outline: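 A yeast strain with a defined genetic lesion serves as the test organism. Cultures receive compound or vehicle, and growth is measured.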

[13] = NCI Yeast Anticancer Drug Screen. Data for the sgs1 strain (AID 173);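 also: 0% = growth of vehicle-only control cultures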; conditions: S. cerevisiae sgs1 mutant, active compounds read high
Outline: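 A genetically defined yeast mutant is incubated with the test compound, and its growth is compared to that of the same strain given vehicle.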

[14] = NCI Yeast Anticancer Drug Screen. Data for the mlh1 rad18 strain (AID 175); conditions: S. cerevisiae mlh1 rad18 strain growth inhibition, active compounds read high
Outline: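 Steps: expose repair-defective yeast to compound; measure growth; express inhibition against vehicle-treated controls.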

[15] = NCI Yeast Anticancer Drug Screen. Data for the rad18 strain (AID 177); conditions: S. cerevisiae rad18 mutant growth inhibition, active compounds read high
Outline: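 Measured value is growth inhibition of a yeast strain bearing a DNA repair alteration, referenced to vehicle-treated cells.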

[16] = at 5.0 µM (retest, dose inferred, filed as 0.5)
[17] = at 50.0 µM (retest, dose inferred, filed as 5.0)

SMILES: c1ccc(N/N=C2\CC(c3ccccc3)Oc3ccccc32)cc1 (stereo unspecified)
- growth inhibition ([1]; at 1.2 µM): -1%
- growth inhibition ([1]; at 3.7 µM): 0%
- growth inhibition ([1]; at 11.0 µM): -3%
- growth inhibition ([1]; at 33.0 µM): -2%
- growth inhibition ([1]; at 100.0 µM): -2%
- growth inhibition ([2]; at 1.2 µM): 19%
- growth inhibition ([2]; at 3.7 µM): 33%
- growth inhibition ([2]; at 11.0 µM): 47%
- growth inhibition ([2]; at 33.0 µM): 64%
- growth inhibition ([2]; at 100.0 µM): 50%
- growth inhibition ([3]; at 1.2 µM): -3%
- growth inhibition ([3]; at 3.7 µM): -1%
- growth inhibition ([3]; at 11.0 µM): 6%
- growth inhibition ([3]; at 33.0 µM): 11%
- growth inhibition ([3]; at 100.0 µM): 22%
- growth inhibition ([4]; at 1.2 µM): 4%
- growth inhibition ([4]; at 3.7 µM): 11%
- growth inhibition [4, 16]: 5%
- growth inhibition ([4]; at 11.0 µM): 1%
- growth inhibition ([4]; at 33.0 µM): 32%
- growth inhibition [4, 17]: 8%
- growth inhibition ([4]; at 50.0 µM): 71.2% (active)
- growth inhibition ([4]; at 100.0 µM): 28%
- growth inhibition ([5]; at 1.2 µM): 1%
- growth inhibition ([5]; at 3.7 µM): 4%
- growth inhibition [5, 16]: -2%
- growth inhibition ([5]; at 11.0 µM): 9%
- growth inhibition ([5]; at 33.0 µM): 14%
- growth inhibition [5, 17]: 23%
- growth inhibition ([5]; at 50.0 µM): 31.4%
- growth inhibition ([5]; at 100.0 µM): 13%
- growth inhibition ([6]; at 1.2 µM): 0%
- growth inhibition ([6]; at 3.7 µM): 4%
- growth inhibition ([6]; at 11.0 µM): 10%
- growth inhibition ([6]; at 33.0 µM): 52%
- growth inhibition ([6]; at 100.0 µM): 72% (active)
- growth inhibition [7, 16]: -5%
- growth inhibition [7, 17]: 26%
- growth inhibition ([7]; at 50.0 µM): 74% (active)
- growth inhibition ([8]; at 1.2 µM): 0%
- growth inhibition ([8]; at 3.7 µM): 1%
- growth inhibition ([8]; at 11.0 µM): 1%
- growth inhibition ([8]; at 33.0 µM): 12%
- growth inhibition ([8]; at 100.0 µM): 17%
- growth inhibition [9, 16]: -5%
- growth inhibition [9, 17]: 4%
- growth inhibition ([9]; at 50.0 µM): 30.6%
- growth inhibition ([10]; at 1.2 µM): 1%
- growth inhibition ([10]; at 3.7 µM): 4%
- growth inhibition [10, 16]: -24%
- growth inhibition ([10]; at 11.0 µM): 15%
- growth inhibition ([10]; at 33.0 µM): 39%
- growth inhibition [10, 17]: 27%
- growth inhibition ([10]; at 50.0 µM): 53%
- growth inhibition ([10]; at 100.0 µM): 39%
- growth inhibition ([11]; at 1.2 µM): 0%
- growth inhibition ([11]; at 3.7 µM): -4%
- growth inhibition ([11]; at 11.0 µM): 5%
- growth inhibition ([11]; at 33.0 µM): 21%
- growth inhibition ([11]; at 100.0 µM): 29%
- growth inhibition ([12]; at 1.2 µM): 1%
- growth inhibition ([12]; at 3.7 µM): 0%
- growth inhibition ([12]; at 11.0 µM): 4%
- growth inhibition ([12]; at 33.0 µM): 6%
- growth inhibition ([12]; at 100.0 µM): 3%
- growth inhibition ([13]; at 1.2 µM): -1%
- growth inhibition ([13]; at 3.7 µM): 0%
- growth inhibition ([13]; at 11.0 µM): 5%
- growth inhibition ([13]; at 33.0 µM): 18%
- growth inhibition ([13]; at 100.0 µM): 24%
- growth inhibition [14, 16]: -26%
- growth inhibition [14, 17]: 50%
- growth inhibition ([14]; at 50.0 µM): 72.5% (active)
- growth inhibition ([15]; at 1.2 µM): 6%
- growth inhibition ([15]; at 3.7 µM): 14%
- growth inhibition ([15]; at 11.0 µM): 20%
- growth inhibition ([15]; at 33.0 µM): 33%
- growth inhibition ([15]; at 100.0 µM): 49%

SMILES: Nc1nc(Nc2ccccc2)nc(Nc2ccccc2)n1
- growth inhibition ([1]; at 1.2 µM): -3%
- growth inhibition ([1]; at 3.7 µM): -10%
- growth inhibition ([1]; at 11.0 µM): -12%
- growth inhibition ([1]; at 33.0 µM): -15%
- growth inhibition ([1]; at 100.0 µM): 81% (active)
- growth inhibition ([2]; at 1.2 µM): 1%
- growth inhibition ([2]; at 3.7 µM): -6%
- growth inhibition ([2]; at 11.0 µM): 21%
- growth inhibition ([2]; at 33.0 µM): 28%
- growth inhibition ([2]; at 100.0 µM): 50%
- growth inhibition ([3]; at 1.2 µM): -1%
- growth inhibition ([3]; at 3.7 µM): -7%
- growth inhibition ([3]; at 11.0 µM): -3%
- growth inhibition ([3]; at 33.0 µM): 2%
- growth inhibition ([3]; at 100.0 µM): 92% (active)
- growth inhibition ([4]; at 1.2 µM): -6%
- growth inhibition ([4]; at 3.7 µM): -10%
- growth inhibition [4, 16]: 4%
- growth inhibition ([4]; at 11.0 µM): -6%
- growth inhibition ([4]; at 33.0 µM): 11%
- growth inhibition [4, 17]: 7%
- growth inhibition ([4]; at 50.0 µM): 93.5% (active)
- growth inhibition ([4]; at 100.0 µM): 93% (active)
- growth inhibition ([5]; at 1.2 µM): -1%
- growth inhibition ([5]; at 3.7 µM): 1%
- growth inhibition [5, 16]: -2%
- growth inhibition ([5]; at 11.0 µM): -1%
- growth inhibition ([5]; at 33.0 µM): -2%
- growth inhibition [5, 17]: 21%
- growth inhibition ([5]; at 50.0 µM): 85.8% (active)
- growth inhibition ([5]; at 100.0 µM): 81% (active)
- growth inhibition ([6]; at 1.2 µM): 5%
- growth inhibition ([6]; at 3.7 µM): 1%
- growth inhibition ([6]; at 11.0 µM): 1%
- growth inhibition ([6]; at 33.0 µM): 36%
- growth inhibition ([6]; at 100.0 µM): 95% (active)
- growth inhibition [7, 16]: 3%
- growth inhibition [7, 17]: 66%
- growth inhibition ([7]; at 50.0 µM): 94% (active)
- growth inhibition ([8]; at 1.2 µM): -7%
- growth inhibition ([8]; at 3.7 µM): -6%
- growth inhibition ([8]; at 11.0 µM): -6%
- growth inhibition ([8]; at 33.0 µM): -3%
- growth inhibition ([8]; at 100.0 µM): 87% (active)
- growth inhibition [9, 16]: -4%
- growth inhibition [9, 17]: 8%
- growth inhibition ([9]; at 50.0 µM): 81.2% (active)
- growth inhibition ([10]; at 1.2 µM): -4%
- growth inhibition ([10]; at 3.7 µM): -3%
- growth inhibition [10, 16]: -5%
- growth inhibition ([10]; at 11.0 µM): -8%
- growth inhibition ([10]; at 33.0 µM): 5%
- growth inhibition [10, 17]: 32%
- growth inhibition ([10]; at 50.0 µM): 91.5% (active)
- growth inhibition ([10]; at 100.0 µM): 95% (active)
- growth inhibition ([11]; at 1.2 µM): -15%
- growth inhibition ([11]; at 3.7 µM): -8%
- growth inhibition ([11]; at 11.0 µM): -7%
- growth inhibition ([11]; at 33.0 µM): 66%
- growth inhibition ([11]; at 100.0 µM): 96% (active)
- growth inhibition ([12]; at 1.2 µM): -6%
- growth inhibition ([12]; at 3.7 µM): -2%
- growth inhibition ([12]; at 11.0 µM): -3%
- growth inhibition ([12]; at 33.0 µM): 35%
- growth inhibition ([12]; at 100.0 µM): 97% (active)
- growth inhibition ([13]; at 1.2 µM): -10%
- growth inhibition ([13]; at 3.7 µM): -3%
- growth inhibition ([13]; at 11.0 µM): 6%
- growth inhibition ([13]; at 33.0 µM): 57%
- growth inhibition ([13]; at 100.0 µM): 97% (active)
- growth inhibition [14, 16]: 0%
- growth inhibition [14, 17]: 58%
- growth inhibition ([14]; at 50.0 µM): 96.5% (active)
- growth inhibition ([15]; at 1.2 µM): -1%
- growth inhibition ([15]; at 3.7 µM): 5%
- growth inhibition ([15]; at 11.0 µM): 2%
- growth inhibition ([15]; at 33.0 µM): 31%
- growth inhibition ([15]; at 100.0 µM): 96% (active)
